Measurements as given in the supplement of paper PMC6279402.
Counter-ions that a name gives are not always drawn. ± gives the standard deviation of the averaged measurements.

tested on: A549; assay: relative viability (normalised to negative control = 1, bortezomib = 0) (fraction); higher = less cytotoxic; conditions: inflammatory serum-free RHB-A with cytokines + LPS; 5 d + 24 h CellTiter-Blue; compound 30 nM; GSK126 pretreatment: 5 uM GSK126

SMILES | relative viability
Cc1cccc(-c2[nH]c(C(C)(C)C)nc2-c2ccc3nccnc3c2)n1 | 0.848 ± 0.048
CC(C)c1cnn2c(NCc3ccccc3)cc(NCCCCCCN)nc12 [BS-181 hydrochloride] | 0.804 ± 0.083
CCc1c2c(nc3ccc(OC(=O)N4CCC(N5CCCCC5)CC4)cc13)-c1cc3c(c(=O)n1C2)COC(=O)[C@]3(O)CC [Irinotecan HCl; Irinotecan hydrochloride] | 0.898 ± 0.038
CN1CCN(CCOc2cc(OC3CCOCC3)c3c(Nc4c(Cl)ccc5c4OCO5)ncnc3c2)CC1 [AZD0530(Saracatinib)] | 0.831 ± 0.073
Cc1cc(C(C)Nc2ccccc2)c2nc(N3CCOCC3)cc(=O)n2c1 (centres undefined) | 0.763 ± 0.083
OCCn1cc(-c2ccc3c(c2)CC/C3=N\O)c(-c2ccncc2)n1 | 0.948 ± 0.11
CCN(CCO)CCCOc1ccc2c(Nc3cc(CC(=O)Nc4cccc(F)c4)[nH]n3)ncnc2c1 [AZD1152-HQPA(Barasertib)] | 0.73 ± 0.079
COc1ccc(S(=O)(=O)N(C(C)=O)c2ccccc2/C=C/c2cc[n+]([O-])cc2)cc1 | 0.924 ± 0.032
C#Cc1cccc(Nc2ncnc3cc(OCCOC)c(OCCOC)cc23)c1 | 0.81 ± 0.083
CCCNC(=O)Nc1ccc(Oc2ncnc3cc(OC)c(OC)cc23)cc1Cl | 0.713 ± 0.055
CC(C)C[C@H](NC(=O)[C@H](CCc1ccccc1)NC(=O)CN1CCOCC1)C(=O)N[C@@H](Cc1ccccc1)C(=O)N[C@@H](CC(C)C)C(=O)[C@@]1(C)CO1 [Carfilzomib] | -0.00043 ± 0.0042
CNNCc1ccc(C(=O)NC(C)C)cc1 [Procarbazine hydrochloride; Procarbazine] | 0.962 ± 0.15
COC(=O)Nc1ccc(-c2nc(N3CCOCC3)c3cnn(C4CCN(C(=O)OC)CC4)c3n2)cc1 | 0.691 ± 0.035
Cn1c(Nc2ccc(C(F)(F)F)cc2)nc2cc(Oc3ccnc(-c4ncc(C(F)(F)F)[nH]4)c3)ccc21 | 0.826 ± 0.12
COc1cc(N2CCC(N3CCN(C)CC3)CC2)ccc1Nc1ncc(Cl)c(Nc2ccccc2S(=O)(=O)C(C)C)n1 | 0.545 ± 0.012
O=C1CCC(N2C(=O)c3ccccc3C2=O)C(=O)N1 (centres undefined) | 0.862 ± 0.17
Cc1ccc([N+](=O)[O-])cc1S(=O)(=O)N(C)/N=C/c1cnc2ccc(Br)cn12 [PIK-75 Hydrochloride] | 0.0451 ± 0.0082
CS(=O)(=O)N1CCN(Cc2cc3nc(-c4cccc5[nH]ncc45)nc(N4CCOCC4)c3s2)CC1 | 0.716 ± 0.093
Cn1cnc2c(F)c(Nc3ccc(Br)cc3Cl)c(C(=O)NOCCO)cc21 [AZD6244(Selumetinib)] | 0.401 ± 0.0087
O=C1NC(=O)/C(=C\c2ccc3nccnc3c2)S1 | 0.877 ± 0.1
C=CC(=O)Nc1cccc(Sc2nc(Nc3ccc(N4CCN(C)CC4)cc3)ncc2Cl)c1 | 0.859 ± 0.1
Cc1ccc(C(=O)Nc2cccc(C(F)(F)F)c2)cc1Nc1nc(-c2cccnc2)nc2c1cnn2C | 0.992 ± 0.12
CC(=O)Nc1cccc(-n2c(=O)n(C3CC3)c(=O)c3c(Nc4ccc(I)cc4F)n(C)c(=O)c(C)c32)c1 | 0.144 ± 0.01
C[C@@H]1CN(CC(=O)Nc2ccc3c(c2)Cc2cccc(-c4cc(=O)cc(N5CCOCC5)o4)c2S3)C[C@H](C)O1 | 0.816 ± 0.029
